From PubChem BioAssay
Activity calls are given as the source filed them.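 How the source made its calls: active means viability loss from added drug above about 55%, and viability with drug at most 40%, in both replicates (limit read from the data, passing the limit was not always enough); inconclusive means both conditions met in only one replicate; inactive means neither replicate meets both conditions.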

assay: reversal of MRP1-mediated doxorubicin resistance, pilot screen, H69AR cells, doxorubicin co-treatment (AID 601); details: H69AR cells + 2 uM doxorubicin, CellTiter-Glo, 72 h; at 10 µM; stronger effect = higher value

| Compound | differential viability (reversal) |
| --- | --- |
| CCOc1ccccc1CNC(=O)CCN1C(=O)COc2ccccc21 | 3.42% (inactive) |
| CCOc1ccccc1CN1C(=O)c2ccccc2C1C(=O)NCC1CCCO1 (stereo not given) | -4.52% (inactive) |
| O=C(CCCc1cccs1)Nc1nc2c(s1)CCCC2 | 2.73% (inactive) |
| COc1ccc(-c2noc(CCCC(=O)O)n2)cc1 | 5.04% (inactive) |
| CCCN(Cc1cc2cc(C)ccc2[nH]c1=O)C(=O)c1cccc(OC)c1 | -0.89% (inactive) |
| COC(=O)c1cnc2c(C(F)(F)F)cccc2c1OC | 11.6% (inactive) |
| COc1ccccc1Nc1ccc(C(=O)NC2CCCCC2)cn1 | 12% (inactive) |
| COc1cccc(C(=O)Nc2ncc3c(n2)CC(C)CC3=O)c1 (stereo not given) | 9.34% (inactive) |
| Cc1ccc(-n2c(Cn3cnc4ccccc43)nnc2SCC(=O)O)cc1 | 5.34% (inactive) |
| COCCNc1oc(-c2ccc(C)cc2)nc1C#N | 8.44% (inactive) |
| c1cn(C23CC4CC(CC(C4)C2)C3)cn1 | 8.21% (inactive) |
| CCN(Cc1cc2ccccc2[nH]c1=O)S(=O)(=O)c1ccccc1 | -12.7% (inactive) |
| CCCCn1nc(C(=O)N2CCc3ccccc32)c2ccccc2c1=O | -11.2% (inactive) |
| Cc1ccc(NCc2nnc(SCC(=O)N3CCCCC3)n2CC2CCCO2)c(C)c1 (stereo not given) | 1.68% (inactive) |
| COC(=O)c1[nH]c2ccc(F)cc2c1NS(=O)(=O)c1ccc(OC)cc1OC | -15.5% (inactive) |
| O=c1cc(COn2nnc3ccc(C(F)(F)F)cc32)nc2sccn12 | -19.7% (inactive) |
| CS(=O)(=O)N1CCCC(C(=O)NCCCN2CCc3ccccc3C2)C1 (stereo not given) | 7.38% (inactive) |
| CCNc1nc(N2CCOCC2)nc(N(c2ccccc2)c2ccccc2)n1 | 4.78% (inactive) |
| NC(=O)CSc1nnc(-c2cc3ccccc3o2)n1Cc1ccccc1 | -1.59% (inactive) |
| CS(=O)(=O)Nc1ccc(C(=O)NCc2ccco2)cc1 | 2.3% (inactive) |

| Compound | differential viability (reversal) |
| --- | --- |
| Cc1cc(C)c2[nH]c(=O)c(C(c3nnnn3Cc3ccc4c(c3)OCO4)N3CCC(C)CC3)cc2c1 (stereo not given) | -6.47% (inactive) |
| Cc1ccc(CNC(=O)CSc2n[nH]c(N)n2)cc1 | -1.86% (inactive) |
| C=C(C)Cn1c(N2CCN(CC)CC2)nc2c1c(=O)[nH]c(=O)n2C | -1.74% (inactive) |
| Cc1cc(C(=O)CN2C(=O)c3ccccc3C2=O)c(C)n1Cc1cccs1 | 3.23% (inactive) |
| Cc1ccc2nc(NCCCN3CCOCC3)c(C=NCCCN3CCOCC3)c(=O)n2c1 | -4.68% (inactive) |
| O=C(Cn1cnc2ccccc2c1=O)NCCC(=O)N1CCN(c2ccccc2)CC1 | 8.53% (inactive) |
| O=C(C1CCC1)N1CCc2cc(S(=O)(=O)N3CCc4ccccc4C3)ccc21 | -5.04% (inactive) |
| CCC(=O)N1CCc2cc(Br)cc(S(=O)(=O)CCC(=O)NCC3CCCO3)c21 (stereo not given) | 13.4% (inactive) |
| Cc1nc2ccccc2n1CCC(=O)Nc1cccc(F)c1 | -10.1% (inactive) |
| CN(C)C(=O)N1CCC(C(=O)NC2CCCCCCC2)CC1 | -1.97% (inactive) |
| O=C(CSCCSCC(=O)c1ccco1)c1ccco1 | 11.3% (inactive) |
| O=c1cnnc(NCc2ccccc2)[nH]1 | 11.8% (inactive) |
| COc1ccccc1C1CC(c2ccc(C)cc2)Nc2ncnn21 (stereo not given) | -16% (inactive) |
| O=c1cc(CSc2ccccn2)c2ccccc2[nH]1 | 8.09% (inactive) |
| COC(=O)CC1SC(=O)NC1=O (stereo not given) | 10.4% (inactive) |
| Cc1ccc(C)c(N2CCN(S(=O)(=O)c3ccc4c(c3)OCCO4)CC2)c1 | 4.96% (inactive) |
| O=C(NCCC1=CCCCC1)c1cc2c(s1)CS(=O)(=O)C2 | 4.64% (inactive) |
| Cc1c(C(=O)OC(C)C)[nH]c2c1C(=O)CCC2 | 12.9% (inactive) |
| Cc1cc(NCCN2CCCCC2)n2c(nc3ccccc32)c1C#N | -7.47% (inactive) |
| CCOC(=O)Cn1nc(-c2ccc(C)cc2)ccc1=O | 15.4% (inactive) |

same assay, conditions: H69AR cells + 2 uM doxorubicin, CellTiter-Glo, 72 h; measured here: viability with 2 uM doxorubicin; at 10 µM; stronger effect = lower value

| Compound | viability |
| --- | --- |
| CCOc1ccccc1CNC(=O)CCN1C(=O)COc2ccccc21 | 89.5% |
| CCOc1ccccc1CN1C(=O)c2ccccc2C1C(=O)NCC1CCCO1 (stereo not given) | 105% |
| O=C(CCCc1cccs1)Nc1nc2c(s1)CCCC2 | 81.7% |
| COc1ccc(-c2noc(CCCC(=O)O)n2)cc1 | 89.9% |
| CCCN(Cc1cc2cc(C)ccc2[nH]c1=O)C(=O)c1cccc(OC)c1 | 82.1% |
| COC(=O)c1cnc2c(C(F)(F)F)cccc2c1OC | 86.8% |
| COc1ccccc1Nc1ccc(C(=O)NC2CCCCC2)cn1 | 81.2% |
| COc1cccc(C(=O)Nc2ncc3c(n2)CC(C)CC3=O)c1 (stereo not given) | 100% |
| Cc1ccc(-n2c(Cn3cnc4ccccc43)nnc2SCC(=O)O)cc1 | 92.3% |
| COCCNc1oc(-c2ccc(C)cc2)nc1C#N | 77.5% |
| c1cn(C23CC4CC(CC(C4)C2)C3)cn1 | 84.1% |
| CCN(Cc1cc2ccccc2[nH]c1=O)S(=O)(=O)c1ccccc1 | 99.8% |
| CCCCn1nc(C(=O)N2CCc3ccccc32)c2ccccc2c1=O | 105% |
| Cc1ccc(NCc2nnc(SCC(=O)N3CCCCC3)n2CC2CCCO2)c(C)c1 (stereo not given) | 87% |
| COC(=O)c1[nH]c2ccc(F)cc2c1NS(=O)(=O)c1ccc(OC)cc1OC | 99.9% |
| O=c1cc(COn2nnc3ccc(C(F)(F)F)cc32)nc2sccn12 | 105% |
| CS(=O)(=O)N1CCCC(C(=O)NCCCN2CCc3ccccc3C2)C1 (stereo not given) | 87.8% |
| CCNc1nc(N2CCOCC2)nc(N(c2ccccc2)c2ccccc2)n1 | 79.4% |
| NC(=O)CSc1nnc(-c2cc3ccccc3o2)n1Cc1ccccc1 | 91.8% |
| CS(=O)(=O)Nc1ccc(C(=O)NCc2ccco2)cc1 | 101% |

| Compound | viability |
| --- | --- |
| Cc1cc(C)c2[nH]c(=O)c(C(c3nnnn3Cc3ccc4c(c3)OCO4)N3CCC(C)CC3)cc2c1 (stereo not given) | 93.1% |
| Cc1ccc(CNC(=O)CSc2n[nH]c(N)n2)cc1 | 98.5% |
| C=C(C)Cn1c(N2CCN(CC)CC2)nc2c1c(=O)[nH]c(=O)n2C | 87.5% |
| Cc1cc(C(=O)CN2C(=O)c3ccccc3C2=O)c(C)n1Cc1cccs1 | 83% |
| Cc1ccc2nc(NCCCN3CCOCC3)c(C=NCCCN3CCOCC3)c(=O)n2c1 | 86.6% |
| O=C(Cn1cnc2ccccc2c1=O)NCCC(=O)N1CCN(c2ccccc2)CC1 | 83.5% |
| O=C(C1CCC1)N1CCc2cc(S(=O)(=O)N3CCc4ccccc4C3)ccc21 | 94% |
| CCC(=O)N1CCc2cc(Br)cc(S(=O)(=O)CCC(=O)NCC3CCCO3)c21 (stereo not given) | 79.4% |
| Cc1nc2ccccc2n1CCC(=O)Nc1cccc(F)c1 | 90% |
| CN(C)C(=O)N1CCC(C(=O)NC2CCCCCCC2)CC1 | 94.8% |
| O=C(CSCCSCC(=O)c1ccco1)c1ccco1 | 90% |
| O=c1cnnc(NCc2ccccc2)[nH]1 | 91.5% |
| COc1ccccc1C1CC(c2ccc(C)cc2)Nc2ncnn21 (stereo not given) | 118% |
| O=c1cc(CSc2ccccn2)c2ccccc2[nH]1 | 85.1% |
| COC(=O)CC1SC(=O)NC1=O (stereo not given) | 94.6% |
| Cc1ccc(C)c(N2CCN(S(=O)(=O)c3ccc4c(c3)OCCO4)CC2)c1 | 101% |
| O=C(NCCC1=CCCCC1)c1cc2c(s1)CS(=O)(=O)C2 | 83.8% |
| Cc1c(C(=O)OC(C)C)[nH]c2c1C(=O)CCC2 | 93% |
| Cc1cc(NCCN2CCCCC2)n2c(nc3ccccc32)c1C#N | 92.6% |
| CCOC(=O)Cn1nc(-c2ccc(C)cc2)ccc1=O | 84.6% |
